According to PubChem BioAssay (Tox21):
Inconclusive results are not listed. Activity calls are given as the source filed them. Unless noted, calls follow the shape of the full dose curve.

Columns and labels:
[1] = Nuclear factor erythroid 2-related factor 2/antioxidant responsive element (Nrf2/ARE) small molecule agonists: qHTS cell viability counter screen in human keratinocytes (AID 1919968; active = well fitted curve in the direction sought with a large enough effect in the repeat runs; an effect the other way counts as inactive or inconclusive; also: nearly all actives have a fitted effect of over 55% in size)
Method in brief: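 Cytotoxicity was multiplexed with the Nrf2/ARE luciferase assay in the same wells. Stably transfected HaCaT keratinocytes were treated with test compounds for 23 h at 37 C. Cell viability was then measured by CellTiter-Fluor fluorescence.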

[2] = biological target: Gonadotropin-releasing hormone receptor (Homo sapiens) (UniProt P30968); test: Human gonadotropin-releasing hormone receptor (GnRHR) small molecule agonists, calcium flux assay in GnRHR-HEK293 cells (AID 1920063); also: nearly all actives have a fitted effect of over 35% in size
Method in brief: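 Agonist activity was measured as intracellular calcium flux in HEK293 cells engineered to stably express human GnRHR. After dye loading for 1 hour at 37 C, compounds in DMSO were added and fluorescence was followed for 3 minutes.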

[3] = biological target: KiSS-1 receptor (Homo sapiens) (UniProt Q969F8); test: Human kisspeptin (KISS1R) small molecule agonists, calcium flux assay in KISS1R-HEK293 cells (AID 1920064; active = well fitted curve in the direction sought with a large enough effect in the repeat runs; an effect the other way counts as inactive or inconclusive)
Method in brief: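 Agonist activity is monitored as intracellular calcium rise in engineered HEK293 cells carrying human KISS1R. Cells are dye-loaded for 1 h at 37 C before compound addition, and fluorescence is recorded for 3 min.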

[4] = p53 small molecule agonists, cell-based qHTS assay with human liver microsomes (AID 1963577)
Method in brief: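 p53RE-bla reporter cells were pre-incubated 5 h at 37 C, then treated with compounds plus human liver microsomes (0.5 mg/mL final) and NADPH (0.5 mg/mL final) for 16 h at 37 C. Beta-lactamase activity was read by LiveBLAzer fluorescence after 2 h at room temperature.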

[5] = p53 small molecule agonists, cell-based qHTS assay with rat liver microsomes (AID 1963578)
Method in brief: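 p53RE-bla cells were exposed to compounds together with rat liver microsomes (0.5 mg/mL final) and NADPH (0.5 mg/mL final) for 16 h at 37 C, then read by LiveBLAzer beta-lactamase fluorescence after 2 h at room temperature.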

[6] = p53 small molecule agonists, cell-based qHTS assay with rat liver microsomes: qHTS cell viability counter screen (AID 1963580); also: nearly all actives have a fitted effect of over 45% in size
Method in brief: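 Luminescent ATP readout (CellTiter-Glo, 30 min at room temperature) reports viability of p53RE-bla HCT-116 cells after 16 h at 37 C with test compounds under metabolic activation by rat liver microsomes and NADPH at 0.5 mg/mL final each.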

[7] = p53 small molecule agonists, cell-based qHTS assay: qHTS cell viability counter screen (AID 1963581); also: nearly all actives have a fitted effect of over 45% in size
Method in brief: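 Viability was counter-screened in parallel with the p53 agonist reporter by measuring intracellular ATP luminescence in the same HCT-116 p53RE-bla wells after 16 h compound treatment at 37 C.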

[8] = p53 small molecule agonists, cell-based qHTS assay (AID 1963582; active = well fitted activation curve with a large enough effect in the signal ratio in the repeat runs, not every such curve was filed as active; the % refers to the signal ratio)
Method in brief: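 Cells carrying a p53-responsive bla reporter are treated with test compounds for 16 h at 37 C; beta-lactamase activity is then detected with LiveBLAzer B/G FRET substrate after 2 h at room temperature.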

[9] = biological target: 5-hydroxytryptamine receptor 2A (Homo sapiens) (UniProt P28223); test: 5-hydroxytryptamine receptor 2A (HTR2A) small molecule antagonists, cell-based qHTS assay (AID 1963586); also: nearly all actives have a fitted effect of over 45% in size
Method in brief: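 CHO cells stably expressing human HTR2A were plated for 18 h at 37 C, then loaded with calcium dye for 1 h. Compounds were preincubated 5 min at room temperature before DOI (4 nM solution) was added. Kinetic fluorescence was read for 3 min.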

[10] = biological target: 5-hydroxytryptamine receptor 2A (Homo sapiens) (UniProt P28223); test: 5-hydroxytryptamine receptor 2A (HTR2A) small molecule agonists, cell-based qHTS assay (AID 1963587); also: nearly all actives have a fitted effect of over 30% in size
Method in brief: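 HTR2A-CHO cells, plated 18 h at 37 C/5% CO2, dye-loaded 1 h at 37 C; compounds in DMSO added by pin tool (agonist mode). Intracellular calcium flux read as kinetic fluorescence on FDSS over 2 min at 1 s intervals.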

[11] = biological target: Muscarinic acetylcholine receptor M1 (Homo sapiens) (UniProt P11229); test: Cholinergic receptor muscarinic 1 (CHRM1) small molecule antagonists, cell-based qHTS assay (AID 1963588); also: nearly all actives have a fitted effect of over 40% in size
Method in brief: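 Compounds were tested at 15 concentrations in three independent runs. Dye-loaded CHRM1-CHO cells were exposed 5 min at room temperature before stimulation by acetylcholine added at 50nM. Intracellular calcium was read kinetically on FDSS for 3 min.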

[12] = biological target: Muscarinic acetylcholine receptor M1 (Homo sapiens) (UniProt P11229); test: Cholinergic receptor muscarinic 1 (CHRM1) small molecule agonists, cell-based qHTS assay (AID 1963589); also: nearly all actives have a fitted effect of over 35% in size
Method in brief: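 Cells were plated and incubated 18 h at 37 C/5% CO2, loaded with calcium dye for 1 h at 37 C, then treated with compounds in DMSO. Fluorescence was recorded kinetically at 1 sec intervals.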

[13] = cAMP Responsive Elements (CRE) small molecule agonists, cell-based qHTS assay (AID 1963590)
Method in brief: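 Cells carrying a CRE-driven beta-lactamase reporter (HEK 293T) are seeded, incubated overnight (18 h), and treated with test compounds for 3 h at 37 C; reporter activity is then detected with a FRET substrate after 2 h at room temperature.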

[14] = biological target: Beta-2 adrenergic receptor (Homo sapiens) (UniProt P07550); test: Adrenergic beta2 receptor (ADRB2) small molecule antagonists, cell-based qHTS assay (AID 1963592); also: series mostly up to about 92 µM; nearly all actives have a fitted effect of over 50% in size
Method in brief: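 Assay format: CHO-ADRB2 cells, 18-20hr seeding at 37C/5% CO2, then compound plus 1nM isoproterenol agonist mix for 0.5hr RT. Homogeneous time-resolved fluorescence cAMP detection after 1hr, expressed as 665/615 nm ratio.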

[15] = biological target: D(2) dopamine receptor (Homo sapiens) (UniProt P14416); test: Dopamine D2 receptor (DRD2) small molecule agonists, cell-based qHTS assay (AID 1963594); also: nearly all actives have a fitted effect of over 35% in size
Method in brief: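 HEK293 cells stably expressing DRD2 were cultured 24 h at 37 C, then given Ro20-1724 (0.1 mM final) and compounds for 10 min at room temperature. NKH477 (200nM) was then added for 30 min. cAMP was read by HTRF.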

[16] = biological target: D(2) dopamine receptor (Homo sapiens) (UniProt P14416); test: Dopamine D2 receptor (DRD2) small molecule antagonists, cell-based qHTS assay (AID 1963595; active = well fitted inhibition curve with a large enough effect in the signal ratio in the repeat runs, with a control signal flat; the % refers to the signal ratio)
Method in brief: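 HEK293 cells stably expressing DRD2 were preincubated with 0.1 mM Ro20-1724, then with compound for 10 min at room temperature. Cells were stimulated with 200 nM NKH477 plus 12 nM quinpirole for 30 min, and cAMP was read by HTRF.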

[17] = G protein-coupled receptor (GPCR) small molecule agonists, calcium flux assay: HEK293 wild type cell line counter screen (AID 1920065)
Method in brief: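 Seed cells, incubate 18 h (37 C, 5% CO2); add calcium dye, 1 h at 37 C; pin-transfer compounds, ATP control or DMSO; read fluorescence 480/540 nm each second for 3 min.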

[18] = cAMP Responsive Elements (CRE) small molecule antagonists, cell-based qHTS assay (AID 1963591; active = well fitted inhibition curve with a large enough effect in the signal ratio in the repeat runs, not every such curve was filed as active; the % refers to the signal ratio)
Method in brief: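 Cells (CRE-bla HEK 293T, DMEM with 10% dialyzed FBS and 25 mM HEPES) are seeded and incubated 18 h. Compounds are added with NKH477 agonist at 0.25 uM final for 3 h, then FRET substrate for 2 h.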

[19] = p53 small molecule agonists, cell-based qHTS assay with human liver microsomes: qHTS cell viability counter screen (AID 1963579); also: nearly all actives have a fitted effect of over 45% in size
Method in brief: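 p53RE-bla cells (4,000/well) were pre-incubated 5 h at 37 C, then given compounds in DMSO plus human liver microsomes (0.5 mg/mL final) and NADPH (0.5 mg/mL final) for 16 h at 37 C. Viability was read by CellTiter-Glo luminescence.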

[20] = biological target: Beta-2 adrenergic receptor (Homo sapiens) (UniProt P07550); test: Adrenergic beta2 receptor (ADRB2) small molecule agonists, cell-based qHTS assay (AID 1963593);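 also: CHO cells stably overexpressing human ADRB2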
Method in brief: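 CHO cells stably over-expressing ADRB2 were plated overnight at 37C, then dosed with compounds plus a stimulation mix containing 100uM IBMX and 25uM Ro-20-1724 for 0.5hr at room temperature. cAMP was measured by HTRF competition, 1hr.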
% is scaled to controls: 0 for no effect and ±100 for the full control effect.

Sequence of D(2) dopamine receptor (Homo sapiens) (P14416 whole entry, looked up): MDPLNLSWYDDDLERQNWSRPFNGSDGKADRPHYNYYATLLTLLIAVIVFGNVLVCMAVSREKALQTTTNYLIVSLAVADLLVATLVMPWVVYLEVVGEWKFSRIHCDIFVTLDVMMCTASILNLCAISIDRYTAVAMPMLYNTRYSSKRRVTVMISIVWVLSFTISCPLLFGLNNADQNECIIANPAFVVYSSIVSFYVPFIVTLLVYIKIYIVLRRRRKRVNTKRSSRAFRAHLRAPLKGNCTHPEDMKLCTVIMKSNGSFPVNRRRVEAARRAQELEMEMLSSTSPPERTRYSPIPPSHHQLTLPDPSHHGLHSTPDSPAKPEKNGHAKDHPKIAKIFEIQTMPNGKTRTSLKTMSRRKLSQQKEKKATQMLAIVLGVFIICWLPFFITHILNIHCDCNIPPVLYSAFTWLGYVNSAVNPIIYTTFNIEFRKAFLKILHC
Sequence of Beta-2 adrenergic receptor (Homo sapiens) (P07550 whole entry, looked up): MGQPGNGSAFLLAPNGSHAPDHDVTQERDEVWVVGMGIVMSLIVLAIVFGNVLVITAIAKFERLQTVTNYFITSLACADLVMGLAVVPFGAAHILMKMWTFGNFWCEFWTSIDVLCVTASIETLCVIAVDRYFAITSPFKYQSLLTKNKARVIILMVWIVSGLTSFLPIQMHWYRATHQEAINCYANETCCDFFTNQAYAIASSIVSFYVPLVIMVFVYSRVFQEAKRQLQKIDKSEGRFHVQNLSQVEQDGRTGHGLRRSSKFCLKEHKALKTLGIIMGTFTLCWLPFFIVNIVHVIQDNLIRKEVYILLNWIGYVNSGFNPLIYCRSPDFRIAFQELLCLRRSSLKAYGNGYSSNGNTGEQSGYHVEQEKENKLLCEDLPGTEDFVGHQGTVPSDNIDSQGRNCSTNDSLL
Sequence of Gonadotropin-releasing hormone receptor (Homo sapiens) (P30968 whole entry, looked up): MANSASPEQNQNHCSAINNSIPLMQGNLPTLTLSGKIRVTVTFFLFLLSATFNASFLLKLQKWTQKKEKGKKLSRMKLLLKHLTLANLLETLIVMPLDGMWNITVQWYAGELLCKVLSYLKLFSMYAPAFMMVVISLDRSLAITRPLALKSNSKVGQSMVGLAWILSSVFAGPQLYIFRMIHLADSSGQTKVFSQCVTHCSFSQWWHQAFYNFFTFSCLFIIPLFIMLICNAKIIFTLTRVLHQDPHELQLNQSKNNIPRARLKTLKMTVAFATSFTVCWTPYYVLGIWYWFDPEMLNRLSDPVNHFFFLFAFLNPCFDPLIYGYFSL
Sequence of 5-hydroxytryptamine receptor 2A (Homo sapiens) (P28223 whole entry, looked up): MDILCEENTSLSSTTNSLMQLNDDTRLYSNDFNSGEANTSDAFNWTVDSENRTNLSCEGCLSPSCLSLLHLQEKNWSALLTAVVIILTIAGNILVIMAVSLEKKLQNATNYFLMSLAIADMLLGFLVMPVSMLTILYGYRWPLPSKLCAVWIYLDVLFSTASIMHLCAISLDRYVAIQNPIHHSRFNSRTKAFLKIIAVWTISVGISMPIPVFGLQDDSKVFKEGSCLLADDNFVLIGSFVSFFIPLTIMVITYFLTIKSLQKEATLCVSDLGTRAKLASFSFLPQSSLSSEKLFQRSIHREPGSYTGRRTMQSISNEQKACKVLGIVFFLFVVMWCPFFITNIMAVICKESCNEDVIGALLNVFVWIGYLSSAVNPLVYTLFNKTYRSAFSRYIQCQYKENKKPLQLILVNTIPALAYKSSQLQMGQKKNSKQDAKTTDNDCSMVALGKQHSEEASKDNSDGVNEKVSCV
Sequence of KiSS-1 receptor (Homo sapiens) (Q969F8 whole entry, looked up): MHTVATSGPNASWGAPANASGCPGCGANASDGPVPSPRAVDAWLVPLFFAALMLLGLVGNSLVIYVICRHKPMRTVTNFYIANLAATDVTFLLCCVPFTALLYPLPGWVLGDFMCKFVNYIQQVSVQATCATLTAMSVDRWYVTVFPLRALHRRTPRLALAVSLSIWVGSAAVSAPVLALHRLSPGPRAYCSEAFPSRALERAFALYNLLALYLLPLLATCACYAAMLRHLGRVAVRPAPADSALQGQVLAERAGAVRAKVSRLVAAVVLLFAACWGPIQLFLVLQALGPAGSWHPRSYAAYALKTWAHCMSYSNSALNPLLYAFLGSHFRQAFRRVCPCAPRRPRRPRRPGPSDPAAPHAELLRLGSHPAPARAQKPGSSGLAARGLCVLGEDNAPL
Sequence of Muscarinic acetylcholine receptor M1 (Homo sapiens) (P11229 whole entry, looked up): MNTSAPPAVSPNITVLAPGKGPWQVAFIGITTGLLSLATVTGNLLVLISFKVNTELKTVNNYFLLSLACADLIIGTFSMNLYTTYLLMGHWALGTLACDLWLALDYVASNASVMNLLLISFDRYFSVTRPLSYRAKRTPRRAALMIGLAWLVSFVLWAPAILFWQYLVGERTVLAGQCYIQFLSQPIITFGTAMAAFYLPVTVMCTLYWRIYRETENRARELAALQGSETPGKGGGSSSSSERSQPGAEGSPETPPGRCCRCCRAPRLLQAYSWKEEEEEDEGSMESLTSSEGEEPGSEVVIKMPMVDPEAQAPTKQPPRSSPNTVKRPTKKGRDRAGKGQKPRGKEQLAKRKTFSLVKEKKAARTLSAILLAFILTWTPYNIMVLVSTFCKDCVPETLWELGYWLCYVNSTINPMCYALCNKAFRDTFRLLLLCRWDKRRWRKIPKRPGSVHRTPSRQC

COc1ccc(/C(C)=C/C(=O)O)c(OC)c1
inactive: Potency [1] | Potency [2] | outcome [3] | Potency [4] | Potency [5] | Potency [6] | Potency [7] | Potency [8] | Potency [9] | Potency [10] | Potency [11] | Potency [12] | Potency [13] | Potency [14] | Potency [15] | Potency [16]

CN1C(=O)c2ccc([N+](=O)[O-])cc2C1=O
inactive: Potency [1] | outcome [3] | outcome [17] | Potency [4] | Potency [5] | Potency [6] | Potency [7] | Potency [8] | Potency [9] | Potency [11] | Potency [12] | Potency [13] | Potency [18] | Potency [14] | Potency [16]

N#Cc1cscn1
inactive: Potency [1] | outcome [3] | outcome [17] | Potency [4] | Potency [5] | Potency [19] | Potency [6] | Potency [7] | Potency [8] | Potency [9] | Potency [10] | Potency [11] | Potency [12] | Potency [13] | Potency [18] | Potency [14] | Potency [15] | Potency [16]

CN(C)[C@@H]1C(=O)C(C(=O)NCN2CCCC2)=C(O)[C@@]2(O)C(=O)C3=C(O)c4c(O)cccc4[C@@](C)(O)C3C[C@@H]12 (stereo not given in full)
inactive: Potency [1] | outcome [3] | Potency [4] | Potency [5] | Potency [6] | Potency [7] | Potency [8] | Potency [9] | Potency [10] | Potency [11] | Potency [12] | Potency [18] | Potency [14] | Potency [15] | Potency [16]

CC(C)CC(C)CC(C)CC(C)COC(=O)c1ccccc1C(=O)OCC(C)CC(C)CC(C)CC(C)C (stereo not given)
inactive: Potency [1] | Potency [2] | outcome [17] | Potency [4] | Potency [5] | Potency [6] | Potency [7] | Potency [8] | Potency [9] | Potency [10] | Potency [11] | Potency [12] | Potency [13] | Potency [18] | Potency [14] | Potency [20] | Potency [15] | Potency [16]

COC(=O)C(c1ccccc1Cl)N1CCc2sccc2C1 (stereo not given)
inactive: Potency [1] | outcome [3] | Potency [4] | Potency [5] | Potency [19] | Potency [6] | Potency [7] | Potency [8] | Potency [14] | Potency [20] | Potency [15] | Potency [16]

NC(Cc1ccc(Cl)cc1)C(=O)O (stereo not given)
inactive: activity change, negative = cytotoxicity [1] -10.3% [at 0.349 µM] | activity change [2] -0.23% [at 0.217 µM, hits give high values] | activation [3] -1.07% [at 0.29 µM] | activation [17] 1.18% [at 0.217 µM] | activity change, negative = cytotoxicity [6] -0.306% [at 0.249 µM] | activity change, negative = cytotoxicity [7] 8.87% [at 0.249 µM] | activation [8] -0.216% [at 0.249 µM] | activity, negative = inhibition [9] -30.9% [at 0.233 µM] | activation [10] 0.604% [at 0.292 µM] | activity, negative = inhibition [11] 9.51% [at 0.232 µM] | activation [12] -0.299% [at 0.29 µM] | activation [13] -0.737% [at 0.349 µM] | activity change, negative = inhibition [18] 2.88% [at 0.349 µM] | activity change, negative = inhibition [14] -0.117% [at 0.349 µM] | activation [15] 0.127% [at 0.349 µM] | activity change, negative = inhibition [16] 0.383% [at 0.348 µM]
